About 79,000 compounds went through this panel and 15% of them were active in at least one assay; those are over-represented in the sample as a whole. Unmarked numbers belong to inactive results. No stated cut-off is given here; in the data, active means growth inhibition above about 70%; inactive means the rest.

This experiment is described as follows: NCI Yeast Anticancer Drug Screen. Data for the mec2-1 strain (AID 157). The settings on record: S. cerevisiae mec2-1 strain, at 50.0 µM, hits give high values. The protocol: Growth inhibition of yeast strains with defined genetic alterations is measured as a screen for potential anti-cancer activity. Selected strains with alterations in DNA damage repair or cell cycle control were exposed to compounds and growth inhibition was measured relative to vehicle treated controls. The strain used in this assay is mec2-1
As for `O=S(Cc1ccccc1)/C(=C/NC(=S)Nc1cc(Cl)ccc1Cl)c1ccccc1` (stereo not given), the growth inhibition was 7.05%. On to `ClCC(Cl)C1CCC(Cl)C(Cl)C1` (stereo not given), for which the growth inhibition was 6.1%.

Regarding `COc1ccc(C)cc1NC(=O)SC(C)C`, the growth inhibition was -18.9%.

`O=S(=O)(O)c1ccc(O)c(C2CCCCC2)c1`: the growth inhibition was -8.4%. The result for `CC(C)(C)CC1(C)NC(=O)NC1=O` (stereo not given) reads 8.25%; that for `S=c1nc(-c2ccccn2)c(-c2ccccn2)n[nH]1`, -9.05%. Then `N#CC1(O)CCCCC1`, with 10.6%; and `O=C(O)c1ccc(OCc2ccccc2)cc1`, with 11.2%; and `C/C(=N\O)c1ccccn1`, with -16.4%. For `CN1CCN(C(=S)S)CC1`, the growth inhibition is -2.5%. Then `CC(C)c1ncc([N+](=O)[O-])n1C`, with 2.9%; and `Cc1[nH]nc(C(N)=O)c1[N+](=O)[O-]`, with 4.95%.

With `CCOC(=O)c1c(C)[nH]c(C)c1C=O`, the growth inhibition was -0.05%.

As to `C=C1C(=O)C2CCC1C2` (stereo not given), the growth inhibition was -24.6%.

Consider `CC(C)c1ccccc1NC(=O)N1CCC(C(C)C)CC1`, for which the growth inhibition was -42.6%. In the case of `N#C/C(=C\NC(=S)N=Nc1c(O)[nH]c2ccccc12)c1nc2ccccc2s1`, the growth inhibition is 2.3%. Then `CCN(CC)CCN1CNC(=S)NC1`, with -20.6%; and `CCCc1cccc(CCC)c1NC(=O)Nc1cc(Cl)cc(Cl)c1`, with 19.9%; and `Nc1ccc(F)cc1F`, with -2.25%. The result for `O=C(Nc1ccccc1)c1ccco1` reads 33.2%; that for `O=C1NC(=O)/C(=C\c2ccncc2)N1`, -7.8%. Turning to `O=[N+]([O-])c1c(O)c(CNCCCO)cc(CNCCCO)c1O`, the growth inhibition was 29.8%. The result for `CCOC(=O)C(C#N)=C1CCN(C)CC1` reads -4.75%. `O=C(N/N=C\c1ccc(Cl)cc1Cl)c1ccncc1`: the growth inhibition was 6.85%. The result for `Cc1c(-c2ccc(C3CCCCC3)cc2)nc2ccc(F)cc2c1C(=O)O` reads 8.15%; that for `CC(=O)NNC(=S)N/C=C/c1c(C)ccc([N+](=O)[O-])c1[N+](=O)[O-]`, -35%. Then `CC12CCC3c4ccc(O)cc4CCC3C1CCC2=O` (stereo not given), with -11.8%; and `Cc1ccc2nc(N)nnc2c1`, with -34.1%; and `CCNC(=O)Oc1ccc[nH]c1=O`, with -10.8%. Then `Cc1cc(Cl)cc(Cc2cc(Cl)cc(C)c2O)c1O`, with 24.1%; and `CCCCN(C=S)CCCC`, with -2%.

As to `CN(C)c1ccc(/C=C/C(=O)c2ccc(NC(N)=O)cc2)cc1`, the growth inhibition was 1.9%. On to `O=C(NCc1ccccc1)/C(=C/c1ccccc1)NC(=O)c1ccccc1`, for which the growth inhibition was -31.4%. The result for `O=C(O)C1CCCN1C(=O)OCc1ccccc1` (stereo not given) reads -47.6%; that for `CC(C)(CC(=O)O)CC(=O)O`, 1.15%; that for `NS(=O)(=O)c1cc(=O)[nH]c(=O)[nH]1`, -10.8%. Then `Cc1cccc2ccccc12`, with -15.6%. The result for `COC1OC(C(O)C(O)CO)C(O)C(O)C1O` (stereo not given) reads -5.7%; that for `CC(CC(CCC(=O)O)(c1ccccc1)c1ccccc1)N(C)C` (stereo not given), -4.7%. As to `COc1c(CNC(=O)CCl)cc2[nH]c(C)cc2c1CNC(=O)CCl`, the growth inhibition was 4.95%.

Source of the values: PubChem BioAssay (NCI).
